Assay results published in PubChem BioAssay AID1159580 (chemical genetic matrix, 2015).
About 2,000 (36%) of roughly 5,500 compounds were called active. Roughly 18% stayed inconclusive and do not appear here. No stated cut-off is given here; in the data, active means normalized growth mostly below about 0.91 (no sharp cut-off); inconclusive means no clear call, values can overlap the other calls; inactive means mostly above about 0.92. The list shows a part of the results.

Assay: chemical genetic growth profiling, strain panel (AID 1159580);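 further: tested at 20 µM; growth read once vehicle control cultures reached saturation at 30 °C; 1 = growth at the plate median or of vehicle wells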
Conditions: S. cerevisiae deletion strains, growth OD

Measured: normalized growth

CCOC(=O)NC(=S)Nc1ccc(C(C)(C)C)cc1NC(=S)NC(=O)OCC
inactive: locus YAR019C, strain CDC15, stronger effect = lower value 0.986 | locus YBL105C, strain PKC1, stronger effect = lower value 0.985 | locus YBR135W, strain CKS1, stronger effect = lower value 0.98 | locus YBR136W, strain MEC1, stronger effect = lower value 0.979 | locus YBR160W, strain CDC28, stronger effect = lower value 0.991 | locus YDL017W, strain CDC7, stronger effect = lower value 0.989 | locus YDL028C, strain MPS1, stronger effect = lower value 0.979 | locus YDL101C, strain DUN1, stronger effect = lower value 0.982 | locus YDL108W, strain KIN28, stronger effect = lower value 0.985 | locus YDL132W, strain cdc53, stronger effect = lower value 0.983 | locus YDL214C, strain PRR2, stronger effect = lower value 0.94 | locus YDR052C, strain DBF4, stronger effect = lower value 0.982 | locus YDR054C, strain cdc34, stronger effect = lower value 0.983 | locus YDR226W, strain ADK1, stronger effect = lower value 0.988 | locus YDR477W, strain SNF1, stronger effect = lower value 0.921 | locus YER123W, strain YCK3, stronger effect = lower value 0.879 | locus YER133W, strain GLC7, stronger effect = lower value 0.934 | locus YFL009W, strain cdc4, stronger effect = lower value 0.974 | locus YFL029C, strain CAK1, stronger effect = lower value 0.985 | locus YFR003C, strain YPI1, stronger effect = lower value 0.986 | locus YFR019W, strain FAB1, stronger effect = lower value 0.922 | locus YFR028C, strain CDC14, stronger effect = lower value 0.986 | locus YGR040W, strain KSS1, stronger effect = lower value 0.923 | locus YGR052W, strain FMP48, stronger effect = lower value 1.04 | locus YGR092W, strain DBF2, stronger effect = lower value 0.572 | locus YHR030C, strain SLT2, stronger effect = lower value 1.08 | locus YHR079C, strain IRE1, stronger effect = lower value 0.985 | locus YHR082C, strain KSP1, stronger effect = lower value 1.05 | locus YHR205W, strain SCH9, stronger effect = lower value 0.985 | locus YIL147C, strain SLN1, stronger effect = lower value 0.978 | locus YJL095W, strain BCK1, stronger effect = lower value 0.995 | locus YJL128C, strain PBS2, stronger effect = lower value 0.944 | locus YJL157C, strain FAR1, stronger effect = lower value 0.911 | locus YJR016C, strain ILV3, stronger effect = lower value 0.981 | locus YJR066W, strain TOR1 (second series), stronger effect = lower value 0.778 | locus YJR066W, strain TOR1, stronger effect = lower value 1.06 | locus YKL048C, strain ELM1, stronger effect = lower value 0.928 | locus YKL067W, strain YNK1, stronger effect = lower value 0.932 | locus YKL101W, strain HSL1, stronger effect = lower value 0.961 | locus YKL193C, strain SDS22, stronger effect = lower value 0.987 | locus YKL203C, strain TOR2, stronger effect = lower value 0.989 | locus YLR113W, strain HOG1, stronger effect = lower value 1.02 | locus YLR133W, strain CKI1, stronger effect = lower value 0.948 | locus YLR403W, strain SFP1, stronger effect = lower value 0.91 | locus YML070W, strain DAK1, stronger effect = lower value 0.925 | locus YMR001C, strain CDC5, stronger effect = lower value 0.985 | locus YMR205C, strain PFK2 (second series), stronger effect = lower value 0.924 | locus YMR277W, strain FCP1, stronger effect = lower value 0.981 | locus YNL006W, strain LST8, stronger effect = lower value 0.98 | locus YNL020C, strain ARK1, stronger effect = lower value 0.928 | locus YNL161W, strain CBK1, stronger effect = lower value 0.986 | locus YNL183C, strain NPR1, stronger effect = lower value 1.06 | locus YNL207W, strain RIO2, stronger effect = lower value 0.981 | locus YNL222W, strain SSU72, stronger effect = lower value 0.98 | locus YNL307C, strain MCK1 (second series), stronger effect = lower value 0.926 | locus YOL078W, strain AVO1, stronger effect = lower value 0.979 | locus YOL136C, strain PFK27, stronger effect = lower value 0.931 | locus YOR061W, strain CKA2, stronger effect = lower value 0.712 | locus YOR119C, strain RIO1, stronger effect = lower value 0.959 | locus YOR231W, strain MKK1, stronger effect = lower value 0.997 | locus YOR329C, strain SCD5, stronger effect = lower value 0.983 | locus YPL031C, strain PHO85, stronger effect = lower value 0.93 | locus YPL153C, strain RAD53, stronger effect = lower value 0.897 | locus YPL204W, strain HRR25, stronger effect = lower value 0.924 | locus YPL209C, strain IPL1, stronger effect = lower value 0.989 | locus YPL256C, strain CLN2, stronger effect = lower value 1.04 | locus YPR025C, strain CCL1, stronger effect = lower value 0.986 | locus YPR106W, strain ISR1, stronger effect = lower value 0.986 | locus YPR111W, strain DBF20, stronger effect = lower value 0.978 | strain NNK1, stronger effect = lower value 0.981 | strain TSCII, stronger effect = lower value 0.985
